These results are taken from PubChem BioAssay (NCATS).

The target in assay [1] is Cellular tumor antigen p53 (Homo sapiens) (UniProt P04637). Kind of assay: Primary qHTS for small molecule compounds that upregulate eGFP-tagged delta133p53alpha (in N-terminal) cells. (AID 2060322). Further: nearly all actives have a fitted effect of over 75% in size. Further: potency means the concentration at half of the fitted maximal effect.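 On activation: series mostly up to about 56 µM; 0% = DMSO vehicle and 100% = reference activator.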 The note with it: NCI-H358 eGFP-delta133p53alpha fluorescence, 24 h; activation: active compounds read high. The method, boiled down:
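NCI-H358 cells pre-induced 24 h with 10 ng/ml doxycycline to express N-terminal eGFP-delta133p53alpha, then dosed 24 h at 37C without doxycycline; fixed, Hoechst-stained, GFP intensity by laser scanning cytometry, normalized to DMSO (0%) and 57.5 uM 5-azacytidine (100%).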
For orientation: In qHTS, concentration-response curves come from the screen itself.

Assay [2] deals with Aldehyde dehydrogenase, mitochondrial (Homo sapiens) (UniProt P05091). Put plainly: qHTS for Inhibitors of the Aldehyde Dehydrogenase Family (ALDH2) Primary screen (AID 2061308).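 Further: plate controls were vehicle for no effect and reference inhibitor for full effect; nearly all actives have a fitted effect of over 55% in size.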
Assay [3] has as its target Retinaldehyde dehydrogenase 3 (Homo sapiens) (UniProt P47895). Put plainly: qHTS for Inhibitors of the Aldehyde Dehydrogenase Family (ALDH1A3) Primary screen (AID 2061315).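 Further: plate controls were DMSO vehicle for no effect and reference inhibitor for full effect.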

Records with an inconclusive call do not appear. Unmarked numbers belong to inactive results. Calls of active or inactive are those of the source. The call rests on the fitted dose curve; in most records, active means well fitted curve in the direction sought with a large enough effect; inconclusive means small, poorly fitted or top-dose-only effect, or another doubt; inactive means no such curve, though single readings can be large; an effect the other way counts as inactive or inconclusive.

Chain of Cellular tumor antigen p53 (Homo sapiens) (P04637 whole entry, looked up): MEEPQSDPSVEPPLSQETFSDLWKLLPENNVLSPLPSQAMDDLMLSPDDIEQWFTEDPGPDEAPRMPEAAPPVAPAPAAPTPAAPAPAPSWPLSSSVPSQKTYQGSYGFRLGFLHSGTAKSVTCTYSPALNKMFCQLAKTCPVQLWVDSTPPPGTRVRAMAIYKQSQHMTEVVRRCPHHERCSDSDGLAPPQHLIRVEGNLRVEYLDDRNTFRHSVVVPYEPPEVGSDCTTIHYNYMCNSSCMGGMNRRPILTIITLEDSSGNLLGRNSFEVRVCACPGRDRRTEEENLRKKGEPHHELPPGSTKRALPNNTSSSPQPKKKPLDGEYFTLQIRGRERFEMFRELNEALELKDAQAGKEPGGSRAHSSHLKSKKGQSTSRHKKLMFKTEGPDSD

Take `C=C1CC[C@H]2[C@@H](/C=C(\C)C(=O)[C@@]3(OC(C)=O)C[C@H](C)[C@H](OC(C)=O)[C@@H]3[C@H]1OC(C)=O)C2(C)C`: in assay [1], the activation is -20.6%. Further, the Potency result in assay [2] and in assay [3] was “inactive” in each case.

For the compound `C[C@@H]1CC[C@]2(C(=O)O)CC[C@]3(C)C(=CCC4[C@]5(C)C(CC[C@]43C)C(C)(C)[C@@H](O)[C@H](O)[C@@H]5O)C2[C@]1(C)O` (some centres undefined), in assay [1], the activation was -4.46%. Besides, the Potency result in assay [2] and in assay [3] was “inactive” throughout.

For `CC(C)(O)C(=O)N1CCN(c2ccc(C(F)(F)F)c(C3=C(c4c[nH]c5ccccc45)C(=O)NC3=O)c2)CC1`, in assay [1], the Potency is 26.9 µM (active). For the same compound, the Potency entry in assay [2] and in assay [3] was “inactive” in each case.

For the compound `N#Cc1ccc(N2N=C3c4ccc(C(=O)O)cc4CC[C@@H]3[C@@H]2C2CCCC2)cc1Cl`, the activation in assay [1] was -25%. In addition, the Potency entry in assay [2] and in assay [3] was “inactive” throughout.

As to `CC1CCC2C(C)(C)[C@H](O)CC[C@]2(C)C12Cc1c(O)cc3c(c1O2)CN(C(CCC(=O)O)C(=O)O)C3=O` (some centres undefined), the activation in assay [1] is -2.29%. Also, the Potency entry in assay [2] and in assay [3] was “inactive” each time.

For the compound `CC(=O)O[C@H]1CC[C@H](C)[C@@]2(C)[C@H](OC(C)=O)c3c(C)coc3C(=O)[C@H]12`, the activation in assay [1] was -3.82%. In addition, the Potency result in assay [2] and in assay [3] was “inactive” throughout.

Consider `CC(CCC1C(C(=O)O)=CC(=O)CC1(C)C)O[C@@H]1O[C@H](CO)[C@@H](O)[C@H](O)[C@H]1O` (some centres undefined), for which the activation in assay [1] is -11.5%. Further, the Potency entry in assay [2] and in assay [3] was “inactive” in each case.

For `CC(=O)OC[C@@]12[C@@H](OC(C)=O)C[C@@H](C)[C@](C)([C@@H]3C[C@H]4C=CO[C@H]4O3)[C@H]1CCC[C@]21CO1`, in assay [1], the activation is 0%. Moreover, the Potency entry in assay [2] and in assay [3] was “inactive” each time.
